Source: PubChem BioAssay
CYP2C19 activ = cytochrome P450 2C19 (human) activation; P33261; recombinant CYP2C19, luciferin-H EGE luminescence; stronger effect = higher value; 0 = fully inhibited enzyme, 1 = untreated enzyme; activation factor at 5 µM; 96,000 tested, under 10 active; AID 1025;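 active = activation factor of at least 2 at 5 µM in the primary screen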;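 also: 0 = wells with 2.5 mM tranylcypromine and 1 = vehicle-only wells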
CYP2C9 activ = activators of human CYP2C9; P11712; recombinant CYP2C9, luciferin-H conversion, luminescence; stronger effect = higher value; factor 1 = untreated enzyme, 0 = blocked; activation factor at 5 µM; hit rate 1.4% among 96,000; AID 1024;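 active = activation factor of 2 or more for CYP2C9 at a 5 µM dose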;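 also: 0 = sulfaphenazole-blocked wells and 1 = vehicle-only wells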
Target sequence (P11712 whole entry, looked up): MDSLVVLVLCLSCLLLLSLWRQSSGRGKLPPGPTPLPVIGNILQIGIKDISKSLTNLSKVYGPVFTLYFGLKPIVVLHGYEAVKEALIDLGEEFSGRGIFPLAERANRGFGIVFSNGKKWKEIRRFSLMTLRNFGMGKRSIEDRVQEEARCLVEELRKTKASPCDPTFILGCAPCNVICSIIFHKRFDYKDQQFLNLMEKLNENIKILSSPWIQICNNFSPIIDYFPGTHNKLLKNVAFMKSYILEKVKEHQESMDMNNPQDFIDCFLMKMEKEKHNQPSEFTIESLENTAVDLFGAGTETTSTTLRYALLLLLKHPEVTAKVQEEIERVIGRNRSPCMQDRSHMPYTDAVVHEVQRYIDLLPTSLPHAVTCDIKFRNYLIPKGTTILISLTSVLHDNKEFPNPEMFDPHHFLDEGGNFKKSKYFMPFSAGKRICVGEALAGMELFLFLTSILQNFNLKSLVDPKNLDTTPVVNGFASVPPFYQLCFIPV
CYP2C9 inhib = human CYP2C9 inhibition; P11712; CYP2C9 Supersomes, luciferin-H conversion, luminescence; inhibition, % at 5 µM; hit rate 20% among 96,000; AID 777;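 active = blocking of liver enzyme CYP2C9 beyond about 50% at 5 µM, limit read from the data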
CYP2C19 inhib = blocks human cytochrome P450 2C19; inhibition, % at 5 µM; P33261; AID 778; CYP2C19 Supersomes, luciferin-H EGE luminescence, 30 min; hit rate 21% among 96,000;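 active = CYP2C19 inhibition above a set limit at 5 µM in the primary screen, cut at about 50% in these data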;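 also: plate controls were negative control wells for no effect and 2.5 mM tranylcypromine positive control for full effect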
* hit, by the source's call. A selection: hits, their analogues and other compounds. The true share with any hit is near 31%.

SMILES	CYP2C19 activ	CYP2C9 activ	CYP2C9 inhib	CYP2C19 inhib
CCN(C(=O)COC(=O)C(Cc1ccccc1)N1C(=O)c2ccccc2C1=O)C1CCS(=O)(=O)C1 (configuration not stated)	0.6	0.7	26.4	39.7
CC(=O)Nc1ccc(NC(=O)COC(=O)Cc2cccs2)cc1	0.9	0.9	9.9	10.8
CCc1ccc(CC2S/C(=C(\C#N)C(C)=O)NC2=O)cc1 (configuration not stated)	0.9	0.2	78.4*	11.7
CCOc1ccc(NS(=O)(=O)c2ccc(NC(=O)C3CCCO3)cc2)cc1 (configuration not stated)	0.7	0.5	46.7	33.2
Nc1ccc2c(c1)-c1ccccc1S(=O)(=O)N2	1	0.6	39.7	1.7
CCOC(=O)N1CCN(S(=O)(=O)c2cc(Br)cnc2N)CC1	0.1	0.1	94.4*	94.7*
O=C(OCc1ccc(Cl)cc1)c1ccccc1C(=O)c1ccccc1	0.3	0.7	29.1	72.1*
COC(=O)c1ccc(CSc2nc3c(cnn3-c3ccc(Cl)cc3)c(=O)[nH]2)o1	0.1	0.2	75.9*	90.0*
Cc1cccc(-n2c(N)c(C(=O)NCCN3CCOCC3)c3nc4ccccc4nc32)c1	1	1	-0.7	1.7
COc1ccc(Cl)cc1N1C(=O)C2CCCN2C1c1cccc(F)c1 (configuration not stated)	0.5	1.4	-37.0	53.6*
Nc1nc(CSCc2ccccc2)nc(N2CCOCC2)n1	0.1	0.7	33.4	91.8*
COCC(=O)NCCSc1c(C)[nH]c2ccccc12	0.4	1.3	-31.9	57.9*
CCOc1ccccc1CN(Cc1ccco1)S(=O)(=O)c1ccc(-n2cnnn2)c(OC)c1	0.1	0.3	68.1*	93.8*
CSc1nccc(Nc2ccccc2)c1C#N	0.4	0.3	68.9*	59.0*
COC(=O)CCS(=O)(=O)c1ccc(Cl)c(Cl)c1	0.5	1.2	-19.5	47.9
CCOC(=O)C1=C(C)NC(=O)NC1c1ccccc1Cl (configuration not stated)	1	0.7	32.2	4.8
CC1CC(N(C(=O)c2ccc(Cl)cc2)c2ccccc2)c2ccccc2N1C(=O)c1ccco1 (configuration not stated)	0.1	0	97.0*	91.2*
O=S(=O)(NCc1cccnc1)c1ccc(Cl)c(Cl)c1Cl	0.1	1.2	-20.6	87.8*
Cc1nc(Cc2nnc(SCc3nc(N)nc(Nc4ccccc4C)n3)o2)cs1	0.7	0.5	51.3*	30.2
Cc1c(C(=O)Nc2ccc(OCc3ccccc3)cc2)cccc1[N+](=O)[O-]	1.1	1.6	-57.7	-14.1
O=C(COc1ncnc2c(Cl)cc(Cl)cc12)NC1CCCCCC1	0.7	1.3	-26.3	34.0
COc1ccc2[nH]c(=O)c(CN(C(=O)c3ccco3)C3CCCCC3)cc2c1	0.9	0.7	29.4	14.6
O=C(O)CSc1ncnc2sc3c(c12)CCC3	1	0.9	5.6	-4.1
Nc1nnc(Cc2ccccc2)s1	1.1	1.2	-22.1	-5.8
CCOc1ccc(-n2c(C)nnc2SCC(=O)N(CC)CC)cc1	0.9	1	-0.5	5.1
SMILES	CYP2C19 activ	CYP2C9 activ	CYP2C9 inhib	CYP2C19 inhib
O=C(CN(Cc1ccco1)C(=O)CNS(=O)(=O)c1ccc(F)cc1)NCCc1ccccc1	0.3	0.4	61.0*	65.4*
N#Cc1c(NCCN)nc(-c2ccco2)c2c1CCCC2	0.9	0.8	24.2	10.1
O=C(NC1CCCCC1)N(CCN1CCCC1)Cc1cc2cc3c(cc2[nH]c1=O)OCCO3	0.9	0.9	5.6	5.2
CCOC(=O)CN1CC23C=CC(O2)C(C(=O)Nc2ccc(OCC)cc2)C3C1=O (configuration not stated)	0.9	1	3.0	6.2
Cc1cccc(S(=O)(=O)Nc2cccc(-c3cn4ccsc4n3)c2)c1	0.2	0.1	90.8*	79.7*
COc1ccc(S(=O)(=O)n2cnc3cc(C)c(C)cc32)cc1	0	0.1	87.3*	95.5*
CCOC(=O)N1CCN(S(=O)(=O)c2ccc(C)c(C)c2)CC1	0.6	1.6	-63.1	40.7
N#C/C(=C\c1cn[nH]c1-c1ccccc1)C(=O)NC1CCCCCC1	1	2*	-97.7	-3.0
O=C(Nc1ccsc1C(=O)NC1CCCCC1)c1ccccc1	1.1	0.9	9.9	-5.5
CCN1CCN(c2ncnc3c2oc2nc(C(C)C)c4c(c23)CCC4)CC1	0.9	0.9	11.8	9.9
Cc1ccc(NC(=O)c2ccc3ccccc3n2)nc1	0.8	0.7	29.2	16.5
O=C1c2ccccc2N2C(=O)c3ccccc3C2N1Cc1ccco1 (configuration not stated)	0.9	0.5	49.4	5.0
CN(CC(=O)NCc1ccccn1)S(=O)(=O)c1ccc(Cl)cc1	0.9	1.1	-9.8	8.4
Cc1noc2ncnc(Oc3ccc(F)cc3)c12	1	1.1	-7.1	4.6
O=C(NCc1ccc2c(c1)OCO2)C1CCN(c2ccc(S(=O)(=O)N3CCCC3)cc2)CC1	0.7	0.4	62.7*	26.0
CSc1ncccc1C(=O)OCC(=O)NC(=O)NCCC(C)C	0.8	1.2	-22.3	15.8
COC(=O)c1c(C)[nH]c(C(=O)CN2CCOCC2)c1C	0.4	0.7	32.9	62.4*
Cn1c(Sc2ccc(Br)cc2)c(C=O)c2ccccc21	0.7	0.5	49.9	27.4
COC(=O)C(NC(=O)c1ccccc1)(Nc1nccs1)C(F)(F)F (configuration not stated)	0.8	0.8	23.3	22.6
CCOc1ccc2nc(SCC#N)c(C#N)cc2c1	0.9	0.3	66.8*	11.0
CCCCC(CC)CNC(=O)C1C2C=CC(C2)C1C(=O)O (configuration not stated)	1	0.9	5.0	4.8
COc1cc(NS(=O)(=O)c2cc(C)ccc2OC)c(OC)cc1Cl	0.3	0.7	28.2	67.2*
NC(=S)Nc1nc2ccccc2[nH]c1=O	1	1	0.4	0.3
Cc1cc(C(=O)CSc2nc3ccc(Cl)cc3[nH]2)c(C)n1CC1CCCO1 (configuration not stated)	0	0.1	91.7*	96.0*
COc1ccc(-c2nnc(CSc3nc4ccccc4c(=O)n3CC(C)C)o2)cc1OC	0.1	0	96.6*	91.8*
CC1CCc2c(sc3ncn4c(SCC(=O)NCc5ccco5)nnc4c23)C1 (configuration not stated)	0.6	0.4	58.1*	36.2
CCOC(=O)CSc1nc2ccccc2c(=O)n1CC	0.8	0.7	26.2	24.3
CC(C)NC(=O)NC(=O)COC(=O)c1ccccc1Oc1ccccc1	0.5	0.5	46.7	45.9
c1ccc(OCc2nc(-c3cccs3)no2)cc1	0.3	0.4	62.3*	74.2*
